From PubChem
The list is not random: actives were taken first. Their share in the collection is about 0.84%.
SRC3 TRFRET art: TR-FRET artefact, counter-screen to PPARgamma/SRC-3 agonist assay. PPARgamma/SRC-3 format; active compounds read high. actives 0.39% (n = 99,000). TR-FRET ratio at 8 µM
PPARg SRC2 recr: promotes SRC-2 coactivator recruitment by human PPARgamma; actives 0.34% (n = 200,000); P37231; activation, % at 8 µM; PPARgamma LBD-SRC-2 recruitment, biochemical; AID 1032; in the data active = activation above about 22%
Target sequence (P37231 whole entry, looked up, the tested form may be a part): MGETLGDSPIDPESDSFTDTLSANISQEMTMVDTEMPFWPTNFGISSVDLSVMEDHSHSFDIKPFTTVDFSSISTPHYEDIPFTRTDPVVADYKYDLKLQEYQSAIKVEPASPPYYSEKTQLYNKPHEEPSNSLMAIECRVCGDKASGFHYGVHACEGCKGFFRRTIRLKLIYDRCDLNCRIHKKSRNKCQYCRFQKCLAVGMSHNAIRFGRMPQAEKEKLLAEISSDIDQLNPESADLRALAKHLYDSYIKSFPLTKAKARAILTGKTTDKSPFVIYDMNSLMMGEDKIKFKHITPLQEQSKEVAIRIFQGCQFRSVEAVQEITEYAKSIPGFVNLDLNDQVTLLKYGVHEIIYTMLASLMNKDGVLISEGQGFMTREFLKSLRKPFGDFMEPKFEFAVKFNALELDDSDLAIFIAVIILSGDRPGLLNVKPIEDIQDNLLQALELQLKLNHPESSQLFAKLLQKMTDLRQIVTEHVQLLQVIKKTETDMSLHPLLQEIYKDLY
PPARg SRC-3 ag: PPARgamma-driven SRC-3 recruitment agonism. biochemical PPARgamma/SRC-3 coactivator recruitment assay. P37231. AID 731. activation, % at 8 µM. actives 0.26% (n = 200,000); in the data active = activation above about 23%
PPARg SRC-1 ag: promotes SRC-1 coactivator recruitment by human PPARgamma; activation, % at 8 µM; P37231; AID 631; PPARgamma-SRC-1 coactivator recruitment biochemical assay; actives 0.41% (n = 200,000); in the data active = activation above about 19%
SRC1 TRFRET art: counter-screen for PPARgamma SRC-1 recruitment agonists: TR-FRET artefact; TR-FRET detection artefact counter-screen, emission ratio; active compounds read high; TR-FRET ratio at 8 µM; actives 0.34% (n = 99,000); AID 1051; in the data active = TR-FRET ratio above about 2300
SRC2 TRFRET art: counter-screen for PPARgamma SRC-2 recruitment agonists: TR-FRET artefact | TR-FRET ratio at 8 µM | active compounds read high | actives 0.4% (n = 200,000)
Hits are given with their value; – = inactive; · = no result given. Rule as the data show it, unless noted: active = TR-FRET ratio above about 2000; inactive = the rest.

SMILES	SRC3 TRFRET art	PPARg SRC2 recr	PPARg SRC-3 ag	PPARg SRC-1 ag	SRC1 TRFRET art	SRC2 TRFRET art
c1coc(-c2nnc3sc(Cc4cccs4)nn23)c1	·	–	–	–	·	–
CC(C(=O)NCCN1CCOCC1)(c1ccccc1)c1ccccc1	–	–	–	–	–	–
COc1ccc(OCC(=O)Nc2cc(-c3nn(C)c(=O)c4ccccc34)ccc2OC)cc1	·	–	–	38	·	–
O=C(Nc1ccncc1)c1cn(-c2ccccc2)nc1-c1cccs1	·	–	–	–	·	–
Cc1onc(-c2c(F)cccc2Cl)c1C(=O)N1C=CC(C(F)(F)F)=NCC1	·	–	–	–	·	2038
CC[C@H](C)[C@H](NC(N)=O)C(=O)NCCc1ccc(Cl)cc1Cl	–	–	–	–	–	–
CC(C)NC(=O)NC(=O)COC(=O)c1ccccc1F	–	–	–	–	–	–
CCn1c(SCC(=O)Nc2ccc(Cl)cc2)nc2nc3c(cc2c1=O)CCCC3	–	68	–	–	–	2837
O=C1OCCN1C(=O)[C@H]1[C@H](c2ccc(Cl)cc2)C(c2cccc(Cl)c2)=NN1c1ccccc1	2817	–	–	–	3296	2617
CC(C)n1c(SCC(=O)NCc2ccco2)nc2c1c(=O)n(C)c(=O)n2C	·	–	–	20	·	–
Cn1c(=O)cc(SCC(=O)NCCC2=CCCCC2)c2ccc(Cl)cc21	–	–	–	–	–	–
CCc1ccc2oc(C(=O)Nc3ccc(S(N)(=O)=O)cc3)c(C)c2c1	–	–	–	–	2324	–
COc1ccc(/C=C(/C#N)C(=O)Nc2ccccc2C)cc1C(=O)O	–	–	–	–	–	–
Cc1noc(C)c1C(=O)OCC(=O)Nc1c(F)cccc1F	–	–	–	–	–	–
Cc1cc2cc(CNC(=O)C3CC3)ccc2n1C	·	–	–	–	·	–
CC1CN(C(=S)SCCN2C(=O)CCC2=O)CC(C)O1 (centres undefined)	–	–	–	–	–	–
COc1ccc(-c2ccc(C#N)c(SCC(=O)OCc3ccccc3)n2)cc1OC	·	–	–	–	·	2143
CCc1nc(SCC(=O)Nc2ccc3c(c2)OCCO3)c2oc3ccccc3c2n1	·	–	–	67	·	–
Cc1c(NS(=O)(=O)c2ccc3c(c2)OCCO3)cccc1-c1nc2cccnc2s1	·	–	–	–	·	1991
CCc1ccc2c(c1)cc(CN(C(=S)Nc1ccc(Cl)cc1)C1CC1)c1nnnn12	·	–	–	48	·	–
CN1CCN(c2ccc(Cl)cc2NC(=O)/C=C/c2ccc(F)cc2)CC1	–	–	–	–	–	–
COc1ccc(C2=NN(c3nc(-c4ccccc4)c(CC(=O)O)s3)C(c3ccco3)C2)cc1 (centres undefined)	2153	–	–	–	–	–
COc1cnn(-c2ccc(C)cc2)c(=O)c1SCc1ccccc1	·	–	–	–	·	–
CC1CCN(S(=O)(=O)c2ccc3c(c2)oc(=O)n3CC(=O)N2c3ccccc3CC2C)CC1 (centres undefined)	·	–	–	–	·	2000
CN(C)C(=S)SCC(=O)Nc1ccc(Cl)cc1Cl	–	–	–	–	–	–
SMILES	SRC3 TRFRET art	PPARg SRC2 recr	PPARg SRC-3 ag	PPARg SRC-1 ag	SRC1 TRFRET art	SRC2 TRFRET art
Cc1c(C(=O)Nc2ccc(-n3cnnn3)cc2)oc2ccccc12	·	–	–	–	·	1999
CCN1/C(=C\C(=S)Nc2ccccc2)Sc2ccccc21	3725	–	–	–	3876	2548
CCc1ccc(NC(=S)N(CCN(C)C)C(C)c2ccncc2)cc1 (centres undefined)	–	–	–	–	–	–
CCC(C)(C)n1nnnc1CN1CCc2ccccc21	·	–	–	–	·	–
COc1ccccc1NC(=O)C1=C(C)NC(SCC(=O)c2ccc(C)cc2)=C(C#N)C1c1ccco1 (centres undefined)	·	–	–	–	·	2554
O=C(Nc1ccc(SC(F)(F)F)cc1)c1ccccn1	–	–	–	–	–	–
O=[N+]([O-])c1ccc(Nc2nc(NC3CCCCC3)nc(N3CCCC3)n2)cc1	–	–	–	–	–	–
Cc1ccc2nsnc2c1NS(=O)(=O)c1c(C)ccc2nsnc12	·	–	–	–	·	–
CCn1c(=O)cc(OCC(=O)NCc2cccnc2)c2ccccc21	·	–	–	–	·	–
CC(=O)CSc1nc(N)c(C#N)c(-c2cccs2)c1C#N	·	–	–	–	·	–
C#CC(C)(CC)NC(=O)Cn1nnc(-c2cccc(C(F)(F)F)c2)n1 (centres undefined)	–	–	–	–	–	–
O=C(O)c1ccc(N2C(=O)/C(=C/C=C/c3ccccc3)SC2=S)cc1	–	–	–	–	–	–
CCOc1ccc(-c2nn(-c3ccccc3)cc2/C=C2\SC(N)=NC2=O)cc1C	·	–	29.3	–	·	–
